Data from the supplement of paper PMC11732987, “Enantioselective OTUD7B fragment discovery through chemoproteomics screening and high-throughput optimisation” (Communications Chemistry, 2025).
A number with no mark means an inactive call.

Key:
Experiment in all cases: log2 ratio of Biotin-Ahx-Ub-VS probe labelling (fragment/DMSO); higher = less target engagement (more negative = stronger competition), active = hit call of the paper (q ≤ 0.05, log2 ratio ≤ -1)
Conditions in all cases: compound concentration: 200 uM; treatment time: 3 h
[1] = target: T1, ALG13 (UniProt Q9NP73)
T1 sequence (whole entry): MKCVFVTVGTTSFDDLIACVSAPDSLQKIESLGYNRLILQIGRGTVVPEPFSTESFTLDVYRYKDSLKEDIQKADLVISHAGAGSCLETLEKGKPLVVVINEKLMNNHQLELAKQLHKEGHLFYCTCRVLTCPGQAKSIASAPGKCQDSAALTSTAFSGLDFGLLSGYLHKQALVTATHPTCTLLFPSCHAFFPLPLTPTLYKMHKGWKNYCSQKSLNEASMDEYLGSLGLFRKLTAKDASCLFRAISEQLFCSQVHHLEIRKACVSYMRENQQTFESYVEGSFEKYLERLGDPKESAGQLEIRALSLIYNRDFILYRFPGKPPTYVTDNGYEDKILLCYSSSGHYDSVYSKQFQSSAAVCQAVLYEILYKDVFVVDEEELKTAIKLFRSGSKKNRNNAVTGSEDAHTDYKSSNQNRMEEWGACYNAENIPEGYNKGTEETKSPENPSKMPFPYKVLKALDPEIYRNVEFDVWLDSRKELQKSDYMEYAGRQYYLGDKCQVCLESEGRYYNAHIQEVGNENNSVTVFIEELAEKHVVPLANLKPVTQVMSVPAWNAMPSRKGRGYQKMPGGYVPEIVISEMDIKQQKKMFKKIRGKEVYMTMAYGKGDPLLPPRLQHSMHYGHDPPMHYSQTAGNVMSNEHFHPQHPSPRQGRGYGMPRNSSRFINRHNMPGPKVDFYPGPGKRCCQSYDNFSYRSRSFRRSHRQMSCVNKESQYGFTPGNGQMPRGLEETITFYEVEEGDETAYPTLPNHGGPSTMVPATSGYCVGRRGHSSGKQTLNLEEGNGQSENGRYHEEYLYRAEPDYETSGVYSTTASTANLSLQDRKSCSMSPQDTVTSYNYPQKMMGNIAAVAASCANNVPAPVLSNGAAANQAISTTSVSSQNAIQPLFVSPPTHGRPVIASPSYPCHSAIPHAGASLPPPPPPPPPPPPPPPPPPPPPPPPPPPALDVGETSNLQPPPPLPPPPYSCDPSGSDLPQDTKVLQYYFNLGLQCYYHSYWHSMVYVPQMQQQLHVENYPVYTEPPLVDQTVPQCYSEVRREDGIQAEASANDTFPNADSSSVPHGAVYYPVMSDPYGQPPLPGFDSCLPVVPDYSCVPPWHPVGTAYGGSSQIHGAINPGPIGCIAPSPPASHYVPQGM
How it was run: (§1)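 Global-median-normalised Spectronaut label-free quantities were compared by unpaired t-test, and values are average log2 ratios of fragment over vehicle. Only proteins with ≥2 unique peptides were used. HEK293T lysate (495 µg per sample) was treated in triplicate with fragment at 200 µM or vehicle for 3 h and then with Biotin-Ahx-Ub-VS at 0.5 µM final for 1 h. Labelled DUBs were then NeutrAvidin-enriched, digested with LysC and trypsin, and run by diaPASEF LC-MS/MS.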

[2] = target: ATXN3 (UniProt P54252)
How it was run: as §1

[3] = target: T2, BAP1 (UniProt Q92560)
T2 sequence (whole entry): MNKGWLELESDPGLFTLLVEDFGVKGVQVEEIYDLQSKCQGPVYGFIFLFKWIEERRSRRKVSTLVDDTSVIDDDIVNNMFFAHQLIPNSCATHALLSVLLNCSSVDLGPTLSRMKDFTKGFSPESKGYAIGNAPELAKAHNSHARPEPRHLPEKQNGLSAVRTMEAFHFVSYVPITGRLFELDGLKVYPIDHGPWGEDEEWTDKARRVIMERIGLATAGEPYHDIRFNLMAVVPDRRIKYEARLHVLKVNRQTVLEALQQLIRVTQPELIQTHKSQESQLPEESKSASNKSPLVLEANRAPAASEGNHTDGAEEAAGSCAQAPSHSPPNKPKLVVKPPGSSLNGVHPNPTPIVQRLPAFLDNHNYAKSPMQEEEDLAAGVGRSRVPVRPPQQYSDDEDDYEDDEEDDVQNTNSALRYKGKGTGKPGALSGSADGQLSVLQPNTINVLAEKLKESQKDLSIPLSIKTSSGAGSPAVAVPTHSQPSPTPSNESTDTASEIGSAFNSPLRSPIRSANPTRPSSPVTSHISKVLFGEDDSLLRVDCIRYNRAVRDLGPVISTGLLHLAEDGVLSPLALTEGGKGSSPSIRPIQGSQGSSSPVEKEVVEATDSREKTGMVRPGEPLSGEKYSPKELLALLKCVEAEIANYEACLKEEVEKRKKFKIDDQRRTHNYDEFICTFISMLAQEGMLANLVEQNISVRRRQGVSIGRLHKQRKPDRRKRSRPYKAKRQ
How it was run: as §1

[4] = target: EIF3F (UniProt O00303)
How it was run: as §1

[5] = target: EIF3H (UniProt O15372)
How it was run: as §1

[6] = target: T3, FAM105A (UniProt Q9NUU6)
T3 sequence (whole entry): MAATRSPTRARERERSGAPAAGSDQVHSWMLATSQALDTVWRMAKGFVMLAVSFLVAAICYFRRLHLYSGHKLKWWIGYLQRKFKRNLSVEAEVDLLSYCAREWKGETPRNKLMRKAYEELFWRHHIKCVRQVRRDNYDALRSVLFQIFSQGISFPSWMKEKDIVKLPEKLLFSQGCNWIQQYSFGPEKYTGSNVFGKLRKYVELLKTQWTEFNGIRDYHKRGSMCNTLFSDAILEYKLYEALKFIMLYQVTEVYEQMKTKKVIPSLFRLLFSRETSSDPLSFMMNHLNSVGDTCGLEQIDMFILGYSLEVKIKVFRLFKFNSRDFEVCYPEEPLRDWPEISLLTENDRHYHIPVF
How it was run: as §1

[7] = target: OTUB1 (UniProt Q96FW1)
How it was run: as §1

[8] = target: T4, OTUD4 (UniProt Q01804)
T4 sequence (whole entry): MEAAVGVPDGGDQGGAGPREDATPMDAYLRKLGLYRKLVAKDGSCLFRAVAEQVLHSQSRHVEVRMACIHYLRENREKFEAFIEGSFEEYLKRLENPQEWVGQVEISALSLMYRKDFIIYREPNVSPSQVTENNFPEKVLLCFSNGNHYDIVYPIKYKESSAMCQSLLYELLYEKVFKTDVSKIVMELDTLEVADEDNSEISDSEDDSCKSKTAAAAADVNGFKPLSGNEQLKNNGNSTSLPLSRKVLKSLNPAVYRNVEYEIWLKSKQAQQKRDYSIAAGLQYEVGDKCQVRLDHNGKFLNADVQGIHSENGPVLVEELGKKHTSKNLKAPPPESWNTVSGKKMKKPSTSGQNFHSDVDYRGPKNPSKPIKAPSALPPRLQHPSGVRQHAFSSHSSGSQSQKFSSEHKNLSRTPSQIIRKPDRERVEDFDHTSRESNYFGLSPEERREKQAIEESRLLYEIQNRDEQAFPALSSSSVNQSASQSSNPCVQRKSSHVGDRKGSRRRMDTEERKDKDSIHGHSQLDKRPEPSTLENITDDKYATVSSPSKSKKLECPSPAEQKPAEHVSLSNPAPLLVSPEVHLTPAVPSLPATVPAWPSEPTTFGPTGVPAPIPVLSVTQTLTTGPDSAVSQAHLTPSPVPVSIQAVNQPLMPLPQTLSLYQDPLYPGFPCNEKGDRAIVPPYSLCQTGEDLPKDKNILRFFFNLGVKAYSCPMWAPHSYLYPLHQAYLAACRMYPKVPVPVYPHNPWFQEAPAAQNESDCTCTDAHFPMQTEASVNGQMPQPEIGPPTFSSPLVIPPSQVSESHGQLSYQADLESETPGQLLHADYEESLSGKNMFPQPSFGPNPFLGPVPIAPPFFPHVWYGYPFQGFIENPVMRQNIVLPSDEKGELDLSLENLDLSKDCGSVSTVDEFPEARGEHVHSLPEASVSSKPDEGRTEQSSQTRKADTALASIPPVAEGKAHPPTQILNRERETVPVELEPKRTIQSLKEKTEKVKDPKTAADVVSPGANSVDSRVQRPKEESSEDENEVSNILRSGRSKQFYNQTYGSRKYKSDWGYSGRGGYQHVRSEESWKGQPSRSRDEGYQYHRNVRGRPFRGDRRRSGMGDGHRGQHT
How it was run: as §1

[9] = target: T5, OTUD5 (UniProt Q96G74)
T5 sequence (whole entry): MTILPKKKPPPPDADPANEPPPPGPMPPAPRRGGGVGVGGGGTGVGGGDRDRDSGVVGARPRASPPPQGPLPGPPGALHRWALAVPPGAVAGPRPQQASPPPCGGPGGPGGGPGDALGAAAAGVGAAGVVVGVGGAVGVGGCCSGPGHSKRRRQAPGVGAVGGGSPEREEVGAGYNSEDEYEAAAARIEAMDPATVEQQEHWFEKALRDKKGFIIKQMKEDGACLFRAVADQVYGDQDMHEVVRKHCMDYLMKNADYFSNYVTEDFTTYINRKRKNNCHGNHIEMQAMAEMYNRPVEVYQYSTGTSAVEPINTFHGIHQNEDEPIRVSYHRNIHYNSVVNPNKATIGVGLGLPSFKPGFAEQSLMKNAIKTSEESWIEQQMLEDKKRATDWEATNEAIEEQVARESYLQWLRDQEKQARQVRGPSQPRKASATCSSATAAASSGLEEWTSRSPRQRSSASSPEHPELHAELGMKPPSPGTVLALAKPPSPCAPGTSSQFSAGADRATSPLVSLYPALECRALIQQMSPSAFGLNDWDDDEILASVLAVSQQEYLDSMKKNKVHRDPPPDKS
How it was run: as §1

Chain of OTUB1 (Q96FW1 whole entry): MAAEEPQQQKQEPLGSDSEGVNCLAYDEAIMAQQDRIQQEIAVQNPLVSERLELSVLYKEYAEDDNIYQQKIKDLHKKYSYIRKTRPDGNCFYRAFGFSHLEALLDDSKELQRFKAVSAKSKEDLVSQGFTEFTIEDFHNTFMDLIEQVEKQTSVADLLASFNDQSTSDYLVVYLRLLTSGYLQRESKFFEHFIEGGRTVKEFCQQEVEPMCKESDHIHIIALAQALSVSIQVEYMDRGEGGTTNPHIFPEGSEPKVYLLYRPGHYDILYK
Chain of EIF3H (O15372 whole entry): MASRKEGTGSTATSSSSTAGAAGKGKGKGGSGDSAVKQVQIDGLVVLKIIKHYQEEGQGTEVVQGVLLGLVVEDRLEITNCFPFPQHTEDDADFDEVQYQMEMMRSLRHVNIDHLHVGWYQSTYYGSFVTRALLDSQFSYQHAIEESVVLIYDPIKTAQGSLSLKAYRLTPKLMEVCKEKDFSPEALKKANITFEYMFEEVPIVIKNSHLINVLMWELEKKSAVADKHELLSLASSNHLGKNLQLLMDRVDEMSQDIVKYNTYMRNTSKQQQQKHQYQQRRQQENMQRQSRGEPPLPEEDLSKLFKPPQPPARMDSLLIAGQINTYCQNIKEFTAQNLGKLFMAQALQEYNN
Chain of ATXN3 (P54252 whole entry): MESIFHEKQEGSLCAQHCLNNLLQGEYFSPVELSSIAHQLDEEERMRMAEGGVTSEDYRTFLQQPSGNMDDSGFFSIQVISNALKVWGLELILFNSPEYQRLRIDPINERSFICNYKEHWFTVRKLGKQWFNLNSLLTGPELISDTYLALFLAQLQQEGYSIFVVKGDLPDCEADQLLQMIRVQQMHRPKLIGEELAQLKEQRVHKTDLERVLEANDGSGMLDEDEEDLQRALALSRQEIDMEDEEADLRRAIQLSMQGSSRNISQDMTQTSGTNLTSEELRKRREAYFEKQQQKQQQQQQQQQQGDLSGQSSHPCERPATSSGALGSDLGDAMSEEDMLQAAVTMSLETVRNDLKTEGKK
Chain of EIF3F (O00303 whole entry): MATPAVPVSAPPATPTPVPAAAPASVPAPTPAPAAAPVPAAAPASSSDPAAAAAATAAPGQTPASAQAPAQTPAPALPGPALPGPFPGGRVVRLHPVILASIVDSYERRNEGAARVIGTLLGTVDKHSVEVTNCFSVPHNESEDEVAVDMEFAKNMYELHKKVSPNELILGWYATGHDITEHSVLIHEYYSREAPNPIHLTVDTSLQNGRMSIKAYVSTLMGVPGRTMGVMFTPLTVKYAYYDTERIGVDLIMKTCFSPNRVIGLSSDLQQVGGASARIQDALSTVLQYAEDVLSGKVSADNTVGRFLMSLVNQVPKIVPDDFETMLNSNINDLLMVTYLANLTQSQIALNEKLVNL

Q: Which “log2 ratio of Biotin-Ahx-Ub-VS probe labelling” value (“log2 ratio” below) [1] does the source give for `O=C(CCl)NCc1noc(C2CC2)n1` here?
A: Its value is 0.174.

Q: And the “log2 ratio” value [2]?
A: Its value is -0.198.

Q: And the “log2 ratio” value [3]?
A: The value was -1.08 (active).

Q: What about the “log2 ratio” value [4] of the same compound?
A: Its value is -0.262.

Q: And the “log2 ratio” value [5]?
A: The value was 0.143.

Q: And the “log2 ratio” value [6]?
A: The value was 0.00371.

Q: And the “log2 ratio” value [7]?
A: The value was -0.305.

Q: What about the “log2 ratio” value [8] of the same compound?
A: Its value is -0.405.

Q: What about the “log2 ratio” value [9] of the same compound?
A: Its value is -0.391.
